Screens: PubChem, several laboratories
MsrA inhibitor: bovine MsrA inhibition | purified bovine MsrA, absorbance read-out | inhibition, % at 15.5 µM | hit rate 0.75% among 360,000 | AID 651718;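 note: 0% = vehicle wells with enzyme and 100% = reference inhibitor wells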
14-3-3 Bad PPI: disrupts binding of bovine 14-3-3 zeta to phospho-Bad peptide; P63103; TR-FRET 14-3-3zeta/Dy647-pBad peptide displacement, 1 h; inhibition, % at 21.7 µM; hit rate 0.71% among 220,000; AID 781;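 active = inhibition above about 70%, limit read from the data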;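 note: 0% = full 14-3-3 plus peptide FRET controls and 100% = background without 14-3-3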
Target sequence (P63103 whole entry, looked up): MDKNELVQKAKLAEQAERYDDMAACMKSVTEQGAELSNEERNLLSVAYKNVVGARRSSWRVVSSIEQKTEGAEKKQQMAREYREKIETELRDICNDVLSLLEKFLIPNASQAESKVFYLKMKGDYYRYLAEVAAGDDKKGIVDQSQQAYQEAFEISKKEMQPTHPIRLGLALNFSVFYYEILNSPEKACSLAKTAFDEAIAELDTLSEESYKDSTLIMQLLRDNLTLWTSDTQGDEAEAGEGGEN
pCIP destab: p/CIP protein destabilization; Q05BA5; F442A p/CIP-EGFP cells, EGFP fluorescence, 16 h; decrease of EGFP signal, % at 10 µM; hit rate 0.01% among 290,000;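 active = EGFP signal decrease of at least 30% at 10 µM or well 3 SD below plate mean, unless failing retest; inactive = the rest, including hits failing retest or dose response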
bovine MsrA act: activators of bovine methionine sulfoxide reductase A. purified bovine MsrA, absorbance read-out. activation, % at 10.6 µM. hit rate 0.3% among 360,000. AID 602163; in the data active = activation above about 7.5%;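 note: 0% = vehicle and 100% = reference activator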
MsrA conf: confirmation of bovine MsrA inhibitors. shares compounds with MsrA inhibitor. hit rate 41% among 2,300. purified bovine MsrA, absorbance read-out. inhibition, % at 15.5 µM;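 note: coupled to thioredoxin reductase with NADPH and selenocystamine and DMSO as substrate; 0% = vehicle only and 100% = full effect of reference inhibitor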
Numbers without * were called inactive; nt = no result shown; [ ] = another dose, or the depositor's remark. This is a sample that favours compounds with a hit; in the whole collection about 1.4% have one here. Cut-off read from the data, not from the text of the source, unless noted: active = inhibition above about 4.5%; inactive = the rest.

SMILES | MsrA inhibitor | 14-3-3 Bad PPI | pCIP destab | bovine MsrA act | MsrA conf
CCOC(=O)n1c(=O)n(Cc2ccccc2C)c2ccccc21 | -2 | -11 | -17 | -9 | nt
COC(=O)C1=C(C)OC(N)=C(C#N)C1c1ccco1 (stereo not drawn) | 2 | -3 | -3 | -3 | nt
C=CCC1S/C(=N/N=C/c2cccs2)NC1=O (stereo not drawn) | 6.7* | 0 | 8 | -4 | 5.7*
COc1ccccc1CCn1cnc(-c2ccccc2OC)c1CC(C)C | 0 | nt | nt | nt | nt
O=C(CN1C(=O)S/C(=C/c2ccccn2)C1=O)N1CCOCC1 | 5.3* | nt | -9 | -6 | 4.8*
Cc1cc2nc(-c3ccc(SCC(=O)Nc4ccc(S(=O)(=O)N5CCCC5)cc4)nc3)[nH]c2cc1C | 5.0* | 61 | -8 | -8 | 3
O=C(COc1ccc2c(-c3ccccc3)cc(=O)oc2c1)NCC1CCC(C(=O)O)CC1 (stereo not drawn) | 5.0* | nt | -5 | -2 | 3
O=C(Nc1nnc(-c2ccncc2)o1)c1ccc(Br)s1 | 5.8* | -5 | 13 | -2 | 3
CCOc1ccc(CCNC(=O)CCNC(=O)c2ccccc2Cl)cc1OCC | 0 | nt | 9 | 0 | nt
O=C(CN1C(=O)S/C(=C\c2ccccc2)C1=O)Nc1cc([N+](=O)[O-])ccc1O | 4.8* | nt | -14 | -4 | 4.6*
Cc1ccc(S(=O)(=O)N2CCN(C(=O)NCc3ccc(F)cc3)CC2)c(C)c1 | -1 | nt | -6 | -1 | nt
Cc1ccc(C(=O)NC2c3ccccc3-c3ccccc32)cc1 | 1 | 5 | -2 | -1 | nt
Cc1ccc(NC(=O)c2ccc(-n3cccn3)c([N+](=O)[O-])c2)cc1 | 0 | -4 | -4 | -6 | nt
CC1=CC(C)(C)Nc2ccc(Cc3ccc4c(c3)C(C)=CC(C)(C)N4)cc21 | 1 | 1 | -3 | -1 | nt
CC1(C)CC(=O)c2sc(NS(=O)(=O)Cc3ccccc3)nc2C1 | 5.3* | 26 | 5 | -8 | 3
Cc1ccc(CC(=O)O/N=C(\N)c2ccncc2)cc1 | -1 | nt | -9 | -9 | nt
CC(=O)N1CCN(S(=O)(=O)c2cccc(C(=O)OCc3cccc(F)c3)c2)CC1 | -1 | nt | nt | -1 | nt
O=C(N/N=C\c1c[nH]c2ccccc12)c1ccc(O)cc1 | 5.3* | nt | 7 | -5 | 4
O=C(O)c1cccc(Nc2nc(-c3cccnc3)nc3ccccc23)c1 | 5.6* | 25 | -8 | -3 | 2
COc1ccc(-c2cc(C)no2)cc1S(=O)(=O)Nc1cccc(CN2CCCC2)c1 | 0 | nt | -2 | -24 | nt
CCOC(=O)C1=C(C)OC(N)=C(C#N)C1c1ccsc1 (stereo not drawn) | nt | 12 | -12 | 1 | nt
CCN(CC)c1ccc(/C=N/NC(=O)Cc2cccs2)c(O)c1 | 6.2* | -13 | -23 | -9 | 3
CN(C)S(=O)(=O)n1cc(/C=C(\NC(=O)c2ccccc2F)C(=O)NCCN2CCOCC2)c2ccccc21 | 1 | nt | nt | -6 | nt
O=C(Nc1ccc2[nH]c(=S)sc2c1)c1ccccc1 | 5.1* | -14 | 5 | 0 | 2
CCCN1CCCCC(NC(=O)c2ccc3ccccc3c2)C1=O (stereo not drawn) | 0 | nt | nt | nt | nt
SMILES | MsrA inhibitor | 14-3-3 Bad PPI | pCIP destab | bovine MsrA act | MsrA conf
Nc1[nH]c(C(=O)c2ccccc2)c(-c2ccc(Cl)cc2F)c1C(=O)NCCc1c[nH]c2ccccc12 | 0 | nt | nt | nt | nt
COC(=O)c1sc(S(=O)(=O)Nc2ccc(C)c(C)c2)c(C(=O)OC)c1C | 6.1* | -2 | -5 | -11 | 5.7*
O=Cc1ccc2oc3nc4n(c(=O)c3c(=O)c2c1)CCCS4 | 6.6* | 8 | 6 | -3 | 5
Cc1ccc(C(=O)c2ccc(CC(=O)O)n2C)cc1 | 4 | nt | nt | -5 | nt
COc1ccccc1-c1cc(C(F)(F)F)nc(N2CCOCC2)n1 | 12* | 1 | 1 | -3 | 13*
CC1=C(C#N)C(=O)NC(=O)/C1=C\c1ccc(-c2ccc(C)cc2[N+](=O)[O-])o1 | 9.2* | 48 | -10 | -5 | 4
CN(C)c1ccc(/C=N/NC(=O)Cn2nnc3ccccc32)cc1 | 5.1* | 2 | 5 | -6 | 4.7*
CC(=O)Nc1ccc(/C=N/NC(=S)NC(C)C)cc1 | 8.9* | -2 | 3 | -1 | 4
COc1ccc(-c2cc(C(F)(F)F)n3nc(C(=O)N4CCOCC4)nc3n2)cc1 | 7.7* | -4 | 2 | -6 | 4.9*
O=C1Nc2ccccc2/C1=C\C(=O)c1ccccc1 | 1 | nt | 4 | -2 | nt
Cc1cc(C)n(CC(=O)N2CCc3ccccc32)c(=O)c1C#N | 3 | nt | 0 | -1 | nt
COc1ccc(S(=O)(=O)Nc2cc(SCC(=O)O)c(O)c3ccccc23)cc1 | 7.4* | nt | 6 | 5 | 0
Cc1ccc(C2(c3noc(CN4CCC(C(=O)N5CCOCC5)CC4)n3)CCCC2)cc1 | 4.7* | 6 | -7 | -1 | 0
COCc1cc(N2CCN(C(=O)OC(C)(C)C)C[C@@H]2C)ccc1Br | -1 | nt | nt | nt | nt
COc1cc(/C=C2\SC(=O)N(Cc3ccc(F)cc3)C2=O)cc([N+](=O)[O-])c1O | 0 | 18 | -12 | -2 | nt
CC(=O)Oc1cccc(C2C3=C(CC(C)(C)CC3=O)Nc3ccccc3N2C(C)=O)c1 (stereo not drawn) | 3 | nt | 10 | -6 | nt
CSc1ccc(/C=N/Nc2nc(C)cc(=O)[nH]2)cc1 | 4.9* | -15 | 14 | -5 | 4
CCC(c1nnnn1C1CCCC1)N1CCN(c2ccccc2F)CC1 (stereo not drawn) | 1 | 9 | -20 | -3 | nt
CSC(=Cc1ccc(C(=O)c2ccc(C)cc2)n1C)S(C)=O (stereo not drawn) | 5.0* | nt | nt | nt | 3
CN(Cc1ccccc1)C1=CC(=[N+]2CCCC2)CC(C)(C)C1 | 5.5* | 4 | -18 | -5 | 3
COc1cc2c(cc1OC)/C(=C/C(C)=O)OC2 | 6.9* | nt | nt | nt | 4
Cc1nc(C)c(C(=O)N/N=C/c2cn(C)c3ccccc23)s1 | 5.1* | -8 | -7 | -2 | 3
CC1CC(Nc2ccccc2N)=CC(=O)O1 (stereo not drawn) | 0 | -5 | -3 | -5 | nt
CCN(CC)c1nc(N)c2c(N)n(-c3ccccc3C)c(=S)c(C#N)c2c1C#N | 8.0* | -6 | -15 | -13 | 9.3*
Nc1ccc2nc(-c3ccc(N)c(Cl)c3)[nH]c2c1 | 5.5* | 47 | -9 | -1 | 5.5*
SMILES | MsrA inhibitor | 14-3-3 Bad PPI | pCIP destab | bovine MsrA act | MsrA conf
Cc1cccc(Oc2cc(N)cc([N+](=O)[O-])c2)c1 | 1 | 15 | -1 | -3 | nt
CN(C)N=Nc1nc2c(c(=O)n(C)c(=O)n2C)n1CC1CO1 (stereo not drawn) | 7.4* | -4 | -1 | -6 | 5.9*
CCN(/N=C/C=C/c1ccccc1)c1cc(=O)n(C)c(=O)[nH]1 | 11* | -11 | 4 | -8 | 11*
Cc1[nH]nc2c1C(c1ccc(Br)cc1)N(c1ccccc1)C2=O (stereo not drawn) | 0 | nt | nt | nt | nt
O=C(N/N=C/c1ccc[nH]1)c1ccccc1O | 4 | -4 | -2 | -5 | nt
CN(C)c1cccc(NC2=CC(=[N+]3CCOCC3)CC(C)(C)C2)c1 | 4.8* | 20 | -14 | -6 | 5.2*
CSc1ccc(/C=N/NC(=O)c2cccs2)cc1 | 3 | 0 | 2 | -4 | nt
Nc1nc2ncccc2cc1C(=O)NC1CC1 | 2 | nt | nt | nt | nt
O=C(O)c1ccc(N/N=C/c2ccc(F)c(F)c2)cc1 | 7.9* | -5 | -3 | -5 | 5.9*
